Measurements as given in PubChem BioAssay AID1626 (SRMLSC, 2009).
Among all 220,000 compounds or so, about 2,000 (0.91%) were called active. Roughly 2% stayed inconclusive and do not appear here. Rule as the data show it: inconclusive = inhibition above about 80% without an active follow-up result; inactive = below that; test concentration not stated here. These entries were drawn from the full list. Potency and affinity values are given separately.

Experiment: M. tuberculosis H37Rv growth inhibitors, H37Rv strain (AID 1626);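 also: bacteria incubated seven days before Alamar blue readout; 0% = bacteria only wells and 100% = bacteria with antibiotic wells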
Conditions: active compounds read high, concentration not given here
For COc1ccccc1/C=C/C(=O)NCC(=O)N/N=C/c1ccccc1[N+](=O)[O-], the inhibition was -1.7% (inactive).
In the case of CN(C)S(=O)(=O)c1ccc(C(=O)OCC(=O)Nc2sc3c(c2C#N)CCCCC3)cc1, the inhibition is reported as -0.67% (inactive).
With CC(C)(C)c1ccc(-c2noc(-c3ccc4c(c3)CCO4)n2)cc1 the inhibition was 10.1% (inactive).
For Nc1c(N(CCO)C(=O)COc2ccc(Cl)cc2)c(=O)[nH]c(=O)n1Cc1ccccc1, the inhibition was -6.77% (inactive).
For Cc1ccc(Nc2nc(N)c([N+](=O)[O-])c(N3CCC(C)CC3)n2)cc1C, the inhibition was 10.8% (inactive).
For O=c1cc(NCc2ccccc2)nc2ccccn12, the inhibition was 4.08% (inactive).
With O=C(CSc1ccccn1)Nc1ccc(NC(=O)CSc2ccccn2)cc1 the inhibition was -2.88% (inactive).
In the case of COc1ccc(NC(=O)CSc2ccccn2)cc1, the inhibition is reported as 7.31% (inactive).
In the case of O=C(CSc1ccccn1)Nc1ccc2c(c1)C(=O)c1ccccc1C2=O, the inhibition is reported as 2.78% (inactive).
With Cn1ccnc1SCC(=O)Nc1ccc2ccccc2c1 the inhibition was 11.1% (inactive).
With COc1cccc(NC(=O)CSc2ccccn2)c1 the inhibition was -1.36% (inactive).
With COc1ccc(NC(=O)CSc2ccccn2)cc1OC the inhibition was -4.19% (inactive).
For O=C(CSc1ccccc1)Nc1ccncc1, the inhibition was 0.82% (inactive).
With CC(=O)Nc1ccc(NC(=O)CSc2ccccn2)cc1 the inhibition was 7.17% (inactive).
In the case of O=C(NCc1ccccn1)/C(=N/O)c1ccccc1, the inhibition is reported as 1.57% (inactive).
In the case of COc1ccc(N2C(=O)NC(NC(=O)c3cccnc3)(C(F)(F)F)C2=O)cc1 (stereo not drawn), the inhibition is reported as -4.91% (inactive).
With Cc1nccc(-c2cc(-c3ccc(Cl)cc3Cl)no2)n1 the inhibition was 0.59% (inactive).
For Cc1onc(-c2ccccc2)c1C(=O)NNC(=S)NC(=O)/C=C/c1cccs1, the inhibition was 5.26% (inactive).
In the case of O=C(N/N=C/c1cc([N+](=O)[O-])ccc1O)C1CC1, the inhibition is reported as 9.15% (inactive).
With Cc1nn(-c2ccc(F)cc2)c2sc(C(=O)OC3CCOC3=O)cc12 (stereo not drawn) the inhibition was -1.05% (inactive).
With Cc1ccc(S(=O)(=O)Nc2ccc3c(c2)nc(C)n3C)cc1 the inhibition was 2.7% (inactive).
With COc1cc(/C=C2/CC/C(=C/c3ccc(O)c(OC)c3)C2=O)ccc1O the inhibition was -0.8% (inactive).
For CNc1ccc(/C=C2\COc3ccccc3C2=O)cc1[N+](=O)[O-], the inhibition was 10.8% (inactive).
For COc1cc(/C=C2\COC/C(=C\c3cc(OC)c(OC)c(OC)c3)C2=O)cc(OC)c1OC, the inhibition was 21.1% (inactive).
In the case of COc1ccc(/C=C2/CCc3ccccc3C2=O)cc1OC, the inhibition is reported as 5.56% (inactive).
In the case of COc1ccc(/C=C2\Cc3ccccc3C2=O)cc1OC, the inhibition is reported as 4.06% (inactive).
In the case of O=C1/C(=C/c2cccs2)COc2ccccc21, the inhibition is reported as 4.75% (inactive).
With CCC(C)NC(=O)CSc1nc2ccccc2c(=O)n1CCCC(=O)NCC1CCCO1 (stereo not drawn) the inhibition was -0.9% (inactive).
For Cc1nn(Cc2ccccc2)c(Cl)c1C(=O)OCC#N, the inhibition was 2.96% (inactive).
In the case of Cc1cccc(NC(=O)CSc2ccc(C(N)=O)cc2[N+](=O)[O-])c1C, the inhibition is reported as -7.31% (inactive).
For O=C(O)CCC(=O)Nc1ccccc1C(=O)NCc1ccco1, the inhibition was -1.28% (inactive).
For Cc1ccc(NC(=S)N/N=C2/CCCCc3ccccc32)cc1, the inhibition was -0.29% (inactive).
For COc1ccc2nc(NC(=O)CSc3nnc(-c4ccoc4C)n3C)sc2c1, the inhibition was 0.74% (inactive).
With COCCOC(=O)c1c(NC(=O)CN2CCc3ccccc32)sc(C(N)=O)c1C the inhibition was 6.77% (inactive).
With CCn1cc(C(=O)O)c(=O)c2cnc(N3CCN(C(=S)Nc4ccccc4C(F)(F)F)CC3)nc21 the inhibition was -8% (inactive).
In the case of O=C(O)C(Cc1c[nH]c2ccccc12)N1Cc2ccccc2C1=O (stereo not drawn), the inhibition is reported as -8.14% (inactive).
For CC(C)CNC(=O)NC1C(NC(=O)NCC(C)C)N(C)C(=O)N1C (stereo not drawn), the inhibition was -2.11% (inactive).
In the case of O=C(Nc1ccc(N2CCOCC2)cc1)c1cc2c(s1)CCCC2, the inhibition is reported as -7.27% (inactive).
For COc1ccc2nc(/N=C\N(C)C)sc2c1, the inhibition was 5.98% (inactive).
With COc1ccc2nc(N=Nc3c(O)ccc4ccccc34)sc2c1 the inhibition was 13.7% (inactive).
For CC(C)(C)C(=O)NNC(=O)c1cc2sccc2s1, the inhibition was 13.2% (inactive).
In the case of CCCS/C(N)=N/N=C/c1ccccc1O, the inhibition is reported as 4.15% (inactive).
With CC(=O)c1ccccc1OCC(O)CN1CCN(CCN2C(=O)c3cccc4cccc(c34)C2=O)CC1 (stereo not drawn) the inhibition was 39.8% (inactive).
In the case of CCOc1ccccc1C(=O)N1CCN(C(c2ccccc2)c2ccccc2)CC1, the inhibition is reported as 0.97% (inactive).
For CC1=CC(=O)N(c2ccc(C)cc2)C1c1ccc(Cl)cc1 (stereo not drawn), the inhibition was 11.2% (inactive).
In the case of Cc1ccc2c(c1)c1c(n2CC(O)CNC(C)(C)C)CCCC1 (stereo not drawn), the inhibition is reported as 3.21% (inactive).
With Cc1ccc2c(c1)c1c(n2CC(O)CNC2CCCC2)CCCC1 (stereo not drawn) the inhibition was 27.5% (inactive).
With COc1ccc(OC)c(NC(=O)CCc2c[nH]c3ccccc23)c1 the inhibition was 11.6% (inactive).
For Cc1ccccc1C(=O)Nc1nnc(-c2ccncc2)o1, the inhibition was 1.04% (inactive).
With COc1ccc(-c2nnc(NC(=O)C(C)C)o2)cc1 the inhibition was 28.3% (inactive).
In the case of Cc1ccc(NC(=O)Nc2nnc(-c3ccccc3)o2)cc1, the inhibition is reported as 3.09% (inactive).
With COc1ccc(NC(=O)c2cc(Cl)ccc2Cl)c([N+](=O)[O-])c1 the inhibition was 0.17% (inactive).
For Cc1ccccc1C(=O)Nc1nnc(-c2cccnc2)o1, the inhibition was 20.8% (inactive).
For COc1ccc(Oc2ccc(NC(=O)c3ccccc3C)cc2)cc1, the inhibition was 9.33% (inactive).
In the case of CCSc1nnc(-c2ccc(OC)cc2)o1, the inhibition is reported as 10.5% (inactive).
With COc1ccc(-c2nnc(NC(=O)C3CC3)o2)cc1 the inhibition was 14.1% (inactive).
In the case of O=C(N/N=C/c1ccc2c(c1)OCO2)c1cc(-c2ccccc2Cl)nc2ccccc12, the inhibition is reported as 4.7% (inactive).
For CSc1ccc(/C=C/C(=O)OCC(=O)NC(C)C)cc1, the inhibition was 0.59% (inactive).
For O=C(Nc1ccccc1)NC1CCN(Cc2ccccc2)CC1, the inhibition was -1.63% (inactive).
For O=C(Cn1c(=O)n(CC2CCCO2)c(=O)c2ccccc21)c1ccccc1 (stereo not drawn), the inhibition was 1.39% (inactive).
For O=C(CCCSc1nc2sc3c(c2c(=O)[nH]1)CCC3)NCCO, the inhibition was -2.38% (inactive).
In the case of O=C(NNC(=O)c1cccnc1)Nc1ccc(Cl)c(Cl)c1, the inhibition is reported as -1.69% (inactive).
With C=CCn1c(SCn2nnc3ccccc3c2=O)nc2scc(-c3cccs3)c2c1=O the inhibition was -6.52% (inactive).
